This is an account of results in article PMC4336329 (PLoS ONE, 2015).

Structures are written as SMILES. About 14,000 (4.5%) of roughly 310,000 compounds showed an effect of 50% or more. Effects have a minus sign here. For the sample, strong results were picked, then their nearest neighbours and some compounds at random.
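Note: peak tail current of the secondary pulse compared with the same well before compound.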

For the experiment, the target named is human ether-à-go-go-related gene (hERG) potassium channel (human, UniProt Q12809). The experiment in a line: primary screen, population patch clamp on CHO cells stably expressing hERG; higher = less effect of the substance.
human ether-à-go-go-related gene (hERG) potassium channel, sequence (Q12809 whole entry, looked up): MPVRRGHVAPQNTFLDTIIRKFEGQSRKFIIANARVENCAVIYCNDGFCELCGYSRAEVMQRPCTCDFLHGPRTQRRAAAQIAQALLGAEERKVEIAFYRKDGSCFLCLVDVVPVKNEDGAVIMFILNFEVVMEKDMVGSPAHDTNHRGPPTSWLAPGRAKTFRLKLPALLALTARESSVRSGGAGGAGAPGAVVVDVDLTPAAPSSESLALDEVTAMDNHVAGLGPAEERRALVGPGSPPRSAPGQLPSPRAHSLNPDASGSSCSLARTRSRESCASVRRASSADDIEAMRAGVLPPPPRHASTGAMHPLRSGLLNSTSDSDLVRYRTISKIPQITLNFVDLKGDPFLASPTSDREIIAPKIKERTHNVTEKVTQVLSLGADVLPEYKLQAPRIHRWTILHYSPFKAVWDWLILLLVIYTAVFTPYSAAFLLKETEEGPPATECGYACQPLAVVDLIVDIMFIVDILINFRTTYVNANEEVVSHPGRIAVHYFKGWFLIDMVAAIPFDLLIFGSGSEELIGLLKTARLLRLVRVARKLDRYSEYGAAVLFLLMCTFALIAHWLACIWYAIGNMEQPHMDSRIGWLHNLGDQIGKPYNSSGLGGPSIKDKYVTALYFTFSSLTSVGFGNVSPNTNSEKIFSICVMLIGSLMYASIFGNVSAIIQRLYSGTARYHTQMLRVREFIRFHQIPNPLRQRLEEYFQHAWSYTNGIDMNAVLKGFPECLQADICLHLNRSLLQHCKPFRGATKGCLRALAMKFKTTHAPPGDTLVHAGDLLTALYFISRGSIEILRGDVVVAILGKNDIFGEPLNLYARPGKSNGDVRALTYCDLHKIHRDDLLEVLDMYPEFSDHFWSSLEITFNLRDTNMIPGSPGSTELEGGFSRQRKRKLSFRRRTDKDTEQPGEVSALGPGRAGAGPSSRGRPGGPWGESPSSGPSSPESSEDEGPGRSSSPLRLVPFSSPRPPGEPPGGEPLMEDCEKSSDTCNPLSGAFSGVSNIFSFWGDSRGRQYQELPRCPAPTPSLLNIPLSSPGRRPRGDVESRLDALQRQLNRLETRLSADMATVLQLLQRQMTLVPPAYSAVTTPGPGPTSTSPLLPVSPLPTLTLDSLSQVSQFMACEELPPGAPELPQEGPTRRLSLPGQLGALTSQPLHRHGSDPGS
For `CC(C)c1ccc(NC(=O)CSc2nc(=O)n(CCN3CCOCC3)c3c2CCC3)cc1`, the “hERG current change (%, negative = inhibition) at 10uM” value was determined as -41.5%.
`Cc1cccc(C)c1NS(=O)(=O)c1c(C)[nH]c(=O)[nH]c1=O`: the “hERG current change (%, negative = inhibition) at 10uM” value is reported as -14.2%.
On to `CCOC(=O)C1CCCN(S(=O)(=O)c2ccc(Br)c(OC)c2)C1` (stereo not drawn), for which the “hERG current change (%, negative = inhibition) at 10uM” value is -14.3%.
Take `C/C=C/n1ccnc1CC(O)(c1ccccc1)c1ccc(C)cc1` (stereo not drawn): the “hERG current change (%, negative = inhibition) at 10uM” value was -22.5%.
`CC(C)(C)OC(=O)N[C@@H](Cc1c[nH]c2ccccc12)c1nnc(SCC(N)=O)o1`: the “hERG current change (%, negative = inhibition) at 10uM” value is given as -3.96%.
`Cn1c(SCC(=O)N/N=C/c2ccco2)nc2ccccc21`: the “hERG current change (%, negative = inhibition) at 10uM” value is reported as -2.38%.
In the case of `O=C(COCC(=O)N/N=C/c1ccccc1F)N/N=C/c1ccccc1F`, the “hERG current change (%, negative = inhibition) at 10uM” value was -54.8%.
The figure for `CCOc1cc2c(C#N)c(N3CCNCC3)nc(N)c2c(N)n1` is 5.41%.
The figure for `CN(C)CCCN(C(=O)c1ccco1)c1nc2ccc(F)cc2s1.Cl` is -70.5%.
The figure for `CN(C(=O)CSc1nc2c(cnn2-c2ccccc2)c(=O)[nH]1)C1CCS(=O)(=O)C1` (stereo not drawn) is 16.1%; for `O=C(CN(Cc1ccccc1)C(=O)c1csnn1)NCc1ccccc1` it is 8.5%; for `CCCCCn1c(N(C)Cc2ccccc2)nc2c1c(=O)[nH]c(=O)n2C` it is -17.1%.
Regarding `O=C(Nc1cccnc1)C1CCCN(c2ncnc3c2nc2n3CCCCC2)C1` (stereo not drawn), the “hERG current change (%, negative = inhibition) at 10uM” value is listed as -36%.
The figure for `Cc1ccc(-c2noc(CN(C(=O)CCN3C(=O)c4ccccc4C3=O)C(C)C)n2)cc1` is -63.6%; for `COc1ccc(S(=O)(=O)NCC2CCCN(Cc3cn(C)nc3C)C2)cc1` (stereo not drawn) it is 8.1%.
The figure for `Cc1cccc(NC(=O)CN2CCC(C(=O)c3ccc4c(c3)OCCO4)CC2)c1` is -54.2%.
`Cc1nn(-c2ccccc2)c(C)c1/C=C/C(=O)OCC(=O)Nc1ccc(S(N)(=O)=O)cc1`: the “hERG current change (%, negative = inhibition) at 10uM” value amounted to 13.1%.
The figure for `O=C(CNS(=O)(=O)c1ccc(Br)cc1)OCc1cc(=O)n2cc(Br)ccc2n1` is -26%; for `O=C1OCC/C1=C\c1ccc(O)cc1` it is 12.3%; for `O=Nc1ccc(NOC(=O)c2ccccc2Br)cc1` it is 3.45%.
For the compound `COc1ccc(CNCCC(c2ccc(OC)cc2)c2ccccc2OC)cc1` (stereo not drawn), the “hERG current change (%, negative = inhibition) at 10uM” value is -74.2%.
The result for `CCOP(=O)(OCC)c1cc(C)c(O)c(C(C)(C)C)c1` reads -3.41%.
Regarding `COc1ccc(C(=O)C2CCCN(Cc3cn[nH]c3-c3ccccc3)C2)cc1OC` (stereo not drawn), the “hERG current change (%, negative = inhibition) at 10uM” value is recorded as -74%.
The result for `CCOc1ccc(NC(=O)CN(C)C(=O)Cc2c(C)nc3ccccc3c2C)cc1OCC` reads -47%.
The result for `O=C(Nc1ncc(C(F)(F)F)cc1Cl)c1ccc(S(=O)(=O)N2CCOCC2)cc1` reads -13.4%; that for `CCOc1ccc2[nH]c(=O)c(C(c3nnnn3C3CCCCC3)N3CCN(CC)CC3)cc2c1` (stereo not drawn), -40.3%.
The figure for `O=C(NCCc1ccc(F)cc1)C(=O)NCC1CCCN1S(=O)(=O)c1cccs1` (stereo not drawn) is -57.6%.
As to `Cc1cc(=O)c(C(=O)O)nn1-c1ccccc1`, the “hERG current change (%, negative = inhibition) at 10uM” value stood at 5.86%.
For `O=C1NCCN1CCNS(=O)(=O)c1cc(C(F)(F)F)cc(C(F)(F)F)c1`, the “hERG current change (%, negative = inhibition) at 10uM” value came out at 17.2%.
The result for `O=C(NCc1ccco1)c1cc([N+](=O)[O-])ccc1N1CCOCC1` reads -25.4%.
For `O=c1[nH]c2cccnc2n1Cc1ccccc1`, the “hERG current change (%, negative = inhibition) at 10uM” value is reported as 7.67%.
The figure for `COc1cc(C(C)=O)ccc1OCC(O)CN1CCN(c2ccc(F)cc2)CC1` (stereo not drawn) is -39%; for `O=C(O)c1ccc(N2C(=O)c3cccnc3C2=O)cc1` it is 16.9%.
`CC1CCCN(c2nc3c(c(=O)n(C)c(=O)n3C)n2Cc2ccccc2)C1` (stereo not drawn): the “hERG current change (%, negative = inhibition) at 10uM” value was -40.9%.
Regarding `COc1ccc(-c2cc3c(=O)n(CC(=O)Nc4cccc(Cl)c4)nc(C)n3n2)cc1`, the “hERG current change (%, negative = inhibition) at 10uM” value is recorded as 14.8%.
In the case of `O=C(NCCc1c[nH]c2ccccc12)c1c(Cl)nc2sccn12`, the “hERG current change (%, negative = inhibition) at 10uM” value is 15.4%.
For the compound `Cc1ccccc1C(=O)N1CCC(C(=O)N(C)CC(=O)Nc2cccc(F)c2)CC1`, the “hERG current change (%, negative = inhibition) at 10uM” value came out at 12.4%.
The result for `CCn1c(C2CCN(Cc3ccccc3)CC2)n[nH]c1=S` reads -17.3%; that for `Nc1c(C(=O)NCCN2CCOCC2)c2nc3ccccc3nc2n1-c1cccc(F)c1`, -33.2%.
As for `CCCCN(CCCNC(=O)CN1C(=O)COc2ccccc21)c1ccccc1`, the “hERG current change (%, negative = inhibition) at 10uM” value is listed as -26%.
As to `O=C(CSCc1ccc([N+](=O)[O-])cc1)NC1CC2CCC1C2` (stereo not drawn), the “hERG current change (%, negative = inhibition) at 10uM” value is reported as -15.3%.
The result for `COc1ccc(OC)c(NC(=O)CSc2nc3ccccc3c(=O)n2CC2CCCO2)c1` (stereo not drawn) reads -41.2%; that for `CN(C)C1=NC[C@H](Cc2ccccc2)N1CC1CCCC1`, -16.9%.
Turning to `Cc1ccccc1CN(CC(=O)Nc1cccc([N+](=O)[O-])c1)S(=O)(=O)c1ccc(Cl)cc1`, the “hERG current change (%, negative = inhibition) at 10uM” value was 15.1%.
With `CCOC(=O)c1cc(C(C)=O)c(=O)[nH]c1C`, the “hERG current change (%, negative = inhibition) at 10uM” value is recorded as 12%.
The figure for `Cc1ccc(Cn2c(CCC(=O)O)nc3ncccc3c2=O)cc1` is 13.4%; for `Cc1ccc(-n2c(=O)c3c4c(sc3n(Cc3cc(=O)n5ccccc5n3)c2=O)CCC4)cc1C` it is -69.1%.
The figure for `CC1CN(c2ccc([N+](=O)[O-])cc2F)CCN1C(=O)c1ccco1` (stereo not drawn) is -62%; for `CCc1ccc(NC(=O)C(=O)N/N=C(\C)CC(=O)NCCOC)cc1` it is -2.99%; for `N#Cc1cc([N+](=O)[O-])ccc1N1CCN(c2ccccc2O)CC1` it is -35%.
The figure for `O=C(Nc1ccccc1)/C(=C/c1cccc(Br)c1)NC(=O)c1ccco1` is 5.35%.
For `Cc1ccc(C(=O)N/C(=C\c2ccc(F)cc2)C(=O)NCCN2CCOCC2)cc1`, the “hERG current change (%, negative = inhibition) at 10uM” value is on record as -75.6%.
With `CN1CCC(NC(=O)NC2CCCCC2)CC1`, the “hERG current change (%, negative = inhibition) at 10uM” value is listed as 11.9%.
The result for `Br.COc1ncnc2c1N=C1CC(C)(C)CC(N)=C1S2` reads -10.4%; that for `CCOc1ccc(CN2CCN(C(=O)c3cccc(F)c3)CC2)cc1.O=C(O)C(=O)O`, -62%; that for `CCN(CC)CCCn1c2c(c(SCC(=O)Nc3cccc(C(C)=O)c3)nc1=O)CCC2`, -59.4%.
The result for `CC1CCN(CC(=O)Nc2ccccc2C(=O)NC2CC2)CC1` reads -17.4%.
On to `Fc1ccc(CSc2ccc3nnc(-c4ccccn4)n3n2)cc1`, for which the “hERG current change (%, negative = inhibition) at 10uM” value is given as -87.6%.
With `Cc1cccc(C(=O)NCC(c2ccco2)N2CCc3ccccc32)c1` (stereo not drawn), the “hERG current change (%, negative = inhibition) at 10uM” value was -25.6%.
The figure for `COC(=O)c1[nH]c2ccc(C)cc2c1NC(=O)CCN1CCN(Cc2ccc3c(c2)OCO3)CC1` is -66.1%.
The result for `COC(=O)c1ccc(COc2ccc(F)cc2)o1` reads -27.4%; that for `COc1cccc(C(=O)NCC(c2ccco2)N2CCc3ccccc3C2)c1` (stereo not drawn), -17%.
On to `Cc1occc1C(=O)N1CCN(Cc2ccccc2)CC1`, for which the “hERG current change (%, negative = inhibition) at 10uM” value was determined as -1.16%.
The figure for `CCOC(=O)c1ccccc1NC(=S)N1CCC(N2CCCCC2)CC1` is -33.8%; for `COC(=O)c1ccc2c(c1)S(=O)(=O)NC(=NCCCN1CCOCC1)S2.Cl` it is -1%.
As to `C=Cc1ccc2c(c1)N(C)C(=C)S2.I`, the “hERG current change (%, negative = inhibition) at 10uM” value is reported as 19.7%.
Turning to `O=S(=O)(CCc1nc2ccccc2o1)c1ccc(Cl)c(Cl)c1`, the “hERG current change (%, negative = inhibition) at 10uM” value is on record as 13.4%.
On to `O=C(O)C(=O)O.c1ccc(CN2CCN(CCOCCOc3ccc4c(c3)CCC4)CC2)cc1`, for which the “hERG current change (%, negative = inhibition) at 10uM” value was found to be -5.19%.
With `Cc1[nH]c2ccccc2c1/C=N/NC(=O)c1cccc(S(=O)(=O)Nc2cccc(C(F)(F)F)c2)c1`, the “hERG current change (%, negative = inhibition) at 10uM” value amounted to 18.6%.
For the compound `CCc1ccc(C(=O)N/N=C/c2cccc3ccccc23)nc1`, the “hERG current change (%, negative = inhibition) at 10uM” value was 1.8%.
The result for `Cn1c(SCc2cccnc2)nc2c(c1=O)SCC2` reads 7.48%; that for `CCOc1ccccc1CNS(=O)(=O)c1cc(-c2cc(C)no2)ccc1OC`, -18.4%.
Take `Cc1cc(C)cc(NC(=O)Cn2nnc(C(=O)NCc3ccco3)c2N)c1`: the “hERG current change (%, negative = inhibition) at 10uM” value is reported as 6.01%.
For `CCCCOc1ccc(-c2c(C(=O)Nc3ccccc3)c(C)[nH]c(=S)c2C#N)cc1`, the “hERG current change (%, negative = inhibition) at 10uM” value is 12.1%.
The result for `O=C(O)c1ccc(C2SCC(=O)N2Cc2ccccc2)cc1` (stereo not drawn) reads -0.7%.
The figure for `Cc1cnc(NC(=O)CSc2nc3ccccc3c(=O)[nH]2)s1` is -7.72%; for `Cc1ccc(OCC(=O)Oc2c(C)cccc2C)cc1` it is 16.8%.
The result for `CCC(C)NC(=O)C1CCC(CNS(=O)(=O)c2ccc3c(c2)N(C(C)=O)CCO3)CC1` (stereo not drawn) reads 6.84%; that for `COC(=O)c1ccccc1NC(=O)COc1ccc(S(=O)(=O)N2CCCC2)cc1C`, 8.37%; that for `CCOc1ccccc1CN1CCN(Cc2ccon2)CC1CCO` (stereo not drawn), -42.6%.
For the compound `COc1ccc(NS(=O)(=O)c2cccc(NC(=O)C3=NN(c4ccccc4)C(=O)CC3)c2)cc1`, the “hERG current change (%, negative = inhibition) at 10uM” value is listed as -35.1%.
In the case of `O=S(=O)(NCC(c1cccnc1)N1CCN(c2ccccc2)CC1)c1cc(F)ccc1F` (stereo not drawn), the “hERG current change (%, negative = inhibition) at 10uM” value was -62.8%.
The figure for `Cc1cccc(C(=O)N2CCCC(c3nc(-c4ccc(C)o4)no3)C2)c1` (stereo not drawn) is -27.7%; for `COc1cc([N+](=O)[O-])ccc1NC(=O)NCC1CCN(Cc2ccc(Cl)cc2)CC1` it is -60.9%.
